We go through 60 compounds from PubChem BioAssay AID1529 (NMMLSC, 2009).

The whole screen tested about 290,000 compounds, of which about 4,200 (1.4%) were called active. What follows is part of a selection rich in actives, with near analogues and random picks from the rest. Unmarked numbers belong to inactive results.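 How the source made its calls: active means binding response more than 3 SD above or below the average of its plate-row segment, actives on both sides; inconclusive means wells at one plate position flagged as instrument error; inactive means the rest.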

This assay deals with Mitogen-activated protein kinase kinase kinase 3 (Homo sapiens) (UniProt Q99759). Nature of the assay: modulators of MEKK3-MEK5 PB1 binding, primary screen, biochemical, wildtype MEKK3, multiplex bead flow cytometry, Alexa488-MEK5 (AID 1529).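 Further: Alexa488 bead fluorescence after subtracting the streptavidin-only scavenger bead signal.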 The note with it: bead-based flow cytometry, Alexa488-MEK5 binding to MEKK3; at 10 µM; actives lie on both sides; 0 = blocked by unlabeled MEK5, 100 = vehicle.
Sequence of Mitogen-activated protein kinase kinase kinase 3 (Homo sapiens) (Q99759 whole entry, looked up): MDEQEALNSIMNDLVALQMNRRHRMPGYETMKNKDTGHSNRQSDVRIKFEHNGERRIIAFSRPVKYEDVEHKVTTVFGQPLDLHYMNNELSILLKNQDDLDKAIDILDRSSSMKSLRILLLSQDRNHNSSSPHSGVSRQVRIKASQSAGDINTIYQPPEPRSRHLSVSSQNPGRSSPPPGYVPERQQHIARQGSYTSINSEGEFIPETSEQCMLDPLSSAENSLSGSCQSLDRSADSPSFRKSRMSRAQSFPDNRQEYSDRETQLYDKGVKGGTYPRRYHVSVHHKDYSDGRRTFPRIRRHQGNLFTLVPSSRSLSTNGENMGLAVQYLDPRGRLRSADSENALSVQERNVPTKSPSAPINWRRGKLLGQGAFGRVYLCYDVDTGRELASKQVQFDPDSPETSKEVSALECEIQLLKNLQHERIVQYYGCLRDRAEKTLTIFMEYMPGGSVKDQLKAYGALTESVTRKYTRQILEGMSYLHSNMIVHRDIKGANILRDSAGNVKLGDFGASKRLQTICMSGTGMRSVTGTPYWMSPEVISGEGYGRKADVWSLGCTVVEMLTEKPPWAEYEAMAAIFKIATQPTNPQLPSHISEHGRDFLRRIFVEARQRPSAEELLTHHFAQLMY
As to `CN(C(=O)c1cc2c(=O)n3ccccc3nc2s1)C1CCCCC1`, the binding response (% of control) was 100%.
Then `CNC[C@H](CC1CCCCC1)NC[C@H](NCCC1CCCC1)[C@H](C)O`, with 102%; and `CC(C)(C)NC(=O)c1cccc(NC(=O)Cc2ccc(Br)cc2)c1`, with 163% (active); and `Cc1ccc(NC(=O)COc2ccc(/C=C3/NC(=O)NC3=O)cc2)cc1`, with 99%.
On to `CC(=O)c1c(C)oc2ccc(NS(=O)(=O)c3ccc(C(=O)O)cc3)cc12`, for which the binding response (% of control) is 99%.
The same measure for `CC(C)CC(=O)NC(=S)Nc1cc(C(=O)O)ccc1Cl`: 132% (active); for `CS(=O)(=O)N1CCN(CC(=O)NC2CCCC2)CC1`: 99%; for `Cc1nnc(SCC(=O)Nc2ccc(S(=O)(=O)Nc3ccc(Cl)nn3)cc2)s1`: 99%.
The same measure for `CCCn1c(=N)n(CC(=O)c2ccc(Cl)c(Cl)c2)c2ccccc21`: 109%; for `O=C(NCc1ccco1)c1ccc(Cn2c(=O)c3sccc3n(Cc3ccc(F)cc3)c2=O)cc1`: 115%; for `COc1cc2c(cc1OC)C(c1ccncc1)CC(=O)N2` (stereo not given): 109%.
Then `CCCc1cc(=S)n2c([nH]c3ccccc32)c1C#N`, with 1% [inhibitor] (active).
`Cc1ccc(OCC(=O)Nc2ccc3oc(=O)ccc3c2)cc1C`: the binding response (% of control) is 102%.
As to `Cc1ccc(NC(=O)CSc2nn3c(=O)c(C)nnc3s2)cc1Cl`, the binding response (% of control) was 88%.
The same measure for `O=C(CCCCCn1c(=S)[nH]c2ccsc2c1=O)NC1CCCCC1`: 102%; for `CCN1C(=O)N[C@@H](CCc2ccccc2)C(C(=O)OC)=C1C`: 101%; for `Cc1cnc(NC(=O)Cn2cnc3c2c(=O)n(C)c(=O)n3C)s1`: 136% (active).
For the compound `COc1ccc2c(c1)C(=C(C#N)C#N)C(=O)N2CCc1ccccc1`, the binding response (% of control) is 96%.
Then `Cc1ccc(CNC(=O)C2CCCN2S(=O)(=O)c2ccc3c(c2)C(C)(C)C(=O)N3C)cc1` (stereo not given), with 104%; and `COc1cccc(Nc2ncccc2C(=O)O)c1`, with 3% [inhibitor] (active); and `O=S(=O)(Nc1ccccc1Br)c1cccs1`, with 100%.
`O=C(NCCCN1CCCCC1)C1CCCN(c2ncnc3c2nc2n3CCCCC2)C1` (stereo not given): the binding response (% of control) was 94%.
Then `N/C(=N\OS(=O)(=O)c1cccc([N+](=O)[O-])c1)c1ccncc1`, with 145% (active); and `Cc1c(C#N)c2ncn(CC#N)c(=O)c2n1-c1ccccc1`, with 122% (active); and `COc1ccc(N(CC(=O)NC(C)(C)C)C(=O)c2ccco2)cc1`, with 98%.
The same measure for `Cc1ccccc1-n1c(C)cc(/C=C2\NC(=O)NC2=O)c1C`: 57%; for `Cc1nnc(NC(=O)C(c2ccccc2)c2ccccc2)s1`: 98%.
Then `CCCC/S(C)=N/S(=O)(=O)c1ccc(C)cc1` (stereo not given), with 100%; and `CCOC(=O)C[C@H]1c2ccc(C(F)(F)F)cc2S(=O)(=O)N1c1ccccc1`, with 95%; and `CCN1/C(=C/c2ccc3ccc(C)cc3[n+]2CC)Sc2ccccc21`, with 95%.
Regarding `COc1cccc(/C=N\NC(=O)C2=NNC(=O)C2C)c1O` (stereo not given), the binding response (% of control) was 128% (active).
The same measure for `Cc1cccc(NC(=O)CN2C(=O)c3ccccc3C2=O)c1C`: 110%.
Then `Cc1ccc2c(c1)N(C(=O)CCC(=O)NCc1cccnc1)CCO2`, with 100%.
The same measure for `COc1ccc(-c2noc(CNC(=O)C(C)Oc3ccccc3)n2)cc1` (stereo not given): 99%; for `Cc1ccc(-c2nc(-c3ccncc3)no2)c(C)c1`: 102%.
In the case of `CC(C)(C)NC(=O)c1ccc(Cn2cc(C(F)(F)F)ccc2=O)cc1`, the binding response (% of control) is 100%.
As to `Cc1cc(OCCOc2cccc3cccnc23)c(C)cc1Cl`, the binding response (% of control) is 101%.
The same measure for `COC(=O)[C@@H]1CC(O)CN1C(=O)C12CC3CC(CC(C3)C1)C2` (stereo not given in full): 96%.
The same measure for `CCC(C)OC(=O)C(C)Oc1ccc(-c2ccccc2)cc1` (stereo not given): 2% [inhibitor] (active); for `Cn1nnc2cc(C(=O)NCCC3=CCCCC3)ccc21`: 99%; for `CCOCCCN(C)C1CCN(C(=O)c2oc3ccccc3c2NC(=O)Cc2cccc([N+](=O)[O-])c2)CC1`: 99%.
`CCn1c(NC(=O)c2ccccc2)c(-c2cccs2)c(=O)c2ccccc21`: the binding response (% of control) is 82% [inhibitor] (active).
The same measure for `Cc1ccc(-c2noc(C3CCCN(C(=O)c4cccc(Cl)c4)C3)n2)o1` (stereo not given): 99%; for `O=C(Cn1cnc([N+](=O)[O-])n1)NCCc1ccccc1`: 102%.
As to `CC1(C)C2CC[C@]3(C)C(CC=C4[C@@H]5C[C@@](C)(CO)CC[C@]5(C(=O)O)CC[C@]43C)[C@@]2(C)CC[C@@H]1O` (stereo not given in full), the binding response (% of control) is 105%.
Then `Cc1cc(/C=C2/C(=N)N3C(=NC2=O)SN=C3S(C)(=O)=O)c(C)n1-c1ccccc1`, with 96%; and `O=C(NNc1c2ccccc2nc2ccccc12)c1cc2ccccc2cc1O`, with 69% [inhibitor] (active).
The same measure for `COc1ccc(NC(=O)CCCC2CCCCC2)c(OC)c1`: 97%; for `CCOC(=O)c1ccc(CS(=O)c2ccc(Cl)cc2)o1` (stereo not given): 100%; for `COC(=O)c1ccccc1NC(=O)C1(S(=O)(=O)c2ccc(Cl)cc2)CC1`: 102%.
Then `CCc1noc(C)c1C(=O)N1CCCC(N2CCN(c3ccc(F)cc3)CC2)C1` (stereo not given), with 91%.
Regarding `COCCNC(=O)CCCn1c(=O)c2ccccc2n(Cc2cccc([N+](=O)[O-])c2)c1=O`, the binding response (% of control) was 101%.
The same measure for `C#CCOCCOCCOCCNc1nc(N2CCN(C(=O)C([C@@H](C)CC)n3cc(C(N)COC(=O)C(F)(F)F)nn3)CC2)nc(N2CCN(C(=O)[C@H](CCCCN)n3cc(C(N)CC(C)C)nn3)CC2)n1` (stereo not given in full): 120%.
Then `NC(=O)COC(=O)c1ccc2c(c1)C(=O)N(Cc1ccco1)C2=O`, with 99%; and `CCOC(=O)Cc1csc(NC(=O)CSc2nc(C)cc(=O)[nH]2)n1`, with 58% [inhibitor] (active).
As to `CCCNC(=O)CCn1nc(-c2ccccc2)c2ccccc2c1=O`, the binding response (% of control) is 94%.
On to `COc1ccc(CNC(=O)C2(CC3CC(c4ccccc4)=NO3)CCN(C(=O)c3cccc(O)c3)CC2)cc1` (stereo not given), for which the binding response (% of control) was 99%.
The same measure for `CCNC(=O)CSc1nc(-c2ccccc2)cs1`: 132% (active).
The same measure for `COc1ccccc1N1CCN(C(=O)c2ccc(S(=O)(=O)N3CCCCC3)cc2)CC1`: 102%; for `Cc1ccc(-c2ccc(/C=C(\C#N)C(N)=S)o2)c([N+](=O)[O-])c1`: 100%.
